# Source: PubChem BioAssay
# CHRM1 antagonist: human M1 muscarinic receptor antagonists, primary screen, CHO-K1 cells, Fluo-8 calcium fluorescence, 1536-well; Muscarinic acetylcholine receptor M1 (Homo sapiens), P11229; 360,000 compounds, 1.3% hits; AID 588852, 2011; CHO-K1 hM1, ACh EC80 antagonist; inhibition, % at 3 µM;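 active = percent inhibition above its own plate's cutoff, namely the mean of that plate's compound wells plus 3 SD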;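 note: peak over basal fluorescence ratio during 140 s after agonist addition; 0% = ACh EC80 plus DMSO and 100% = DMSO alone without agonist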
# Target sequence (P11229 whole entry, looked up): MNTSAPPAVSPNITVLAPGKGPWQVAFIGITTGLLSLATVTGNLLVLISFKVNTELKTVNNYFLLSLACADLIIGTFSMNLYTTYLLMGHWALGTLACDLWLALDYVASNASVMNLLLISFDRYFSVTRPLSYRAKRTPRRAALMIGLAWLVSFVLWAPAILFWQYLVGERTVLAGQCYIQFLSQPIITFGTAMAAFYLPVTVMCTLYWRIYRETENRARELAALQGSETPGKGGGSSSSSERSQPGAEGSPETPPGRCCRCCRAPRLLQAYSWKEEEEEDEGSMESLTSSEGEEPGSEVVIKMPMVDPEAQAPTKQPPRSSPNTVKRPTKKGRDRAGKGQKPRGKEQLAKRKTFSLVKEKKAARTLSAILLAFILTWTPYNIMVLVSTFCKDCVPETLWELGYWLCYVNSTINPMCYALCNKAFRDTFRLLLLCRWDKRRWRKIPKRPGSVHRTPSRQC
# CHRM1 PAM: human M1 muscarinic receptor positive allosteric modulators, primary screen, CHO-K1 cells, Fluo-8 calcium fluorescence, 1536-well | activation, % at 3 µM | CHO-K1 hM1, ACh EC20; 0% = ACh EC20, 100% = maximal ACh | Muscarinic acetylcholine receptor M1 (Homo sapiens), P11229 | 360,000 compounds, 0.088% hits | AID 588819, 2011; in the data active = activation above about 19%, passing the limit was not always enough
# CHO-K1 Ca ag: counter-screen for M1 agonists: effect in parental CHO-K1 cells | Fluo-8 calcium fluorescence; scaled to maximal ATP response, vehicle zero | activation, % at 3 µM | 360,000 compounds, 0.48% hits; in the data active = activation above about 15%;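 note: untransfected CHO-K1 host cells lacking M1 receptor as counterscreen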
# M1 PAM parental: nonselective calcium activators in parental CHO-K1 cells, primary screen, counter-screen for M1 PAM project, cell-based, Fluo-8 calcium fluorescence, full deck, 1536-well | ATP EC20; 0% at ATP EC20, 100% at ATP max | activation, % at 3 µM | 360,000 compounds, 0.02% hits | AID 602247, 2012;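 active = activation above the run cutoff, the mean activation of all test compounds plus 3 SD, cut at about 40% in these data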;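 note: peak over basal fluorescence ratio in a 140 s read after ATP addition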
# CHO-K1 Ca antag: nonselective inhibitor or artifact in parental CHO-K1 cells. ATP-induced calcium, Fluo-8 fluorescence. 360,000 compounds, 0.6% hits. inhibition, % at 3 µM;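 active = inhibition above a per-plate cutoff, the plate's mean sample inhibition plus 3 SD, cut at about 24% in these data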;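 note: 0% = DMSO plus EC80 ATP and 100% = DMSO alone without ATP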
# CHRM1 agonist: human M1 muscarinic receptor agonists, primary screen, Fluo-8 calcium fluorescence, CHO-K1 cells, HTS; CHO-K1 hM1, agonist mode; 0% DMSO, 100% acetylcholine EC100; activation, % at 3 µM; 360,000 compounds, 0.33% hits;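 active = activation above the run's mean compound activation plus 3 SD, cut at about 16% in these data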;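 note: peak over basal fluorescence ratio within a 140 s kinetic read after compound addition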
# Starred values were filed as active, the others as inactive; . = no result shown. Hits are enriched below; roughly 2.3% of the tested compounds scored in any of these assays.
SMILES,CHRM1 antagonist,CHRM1 PAM,CHO-K1 Ca ag,M1 PAM parental,CHO-K1 Ca antag,CHRM1 agonist
Cc1ccc(Cc2c(C)nc3nc(SCC(=O)NCCCN4CCOCC4)nn3c2C)cc1,-5,-3,1,10,-17,-5
CCN(CC)c1ccc2c(Cl)c(Br)c(=O)oc2c1,78*,-17,53*,-7,73*,49*
O=[N+]([O-])c1ccc(Sc2ccccn2)nc1,9,-2,0,9,-8,-3
CCCCOc1ccc(C(=O)OC2CC(C)N(C)CC2C)cc1 (stereo not drawn),44*,-25,0,15,-16,-6
OC1CCC(Nc2ccn3nc(-c4cccc(Cl)c4)cc3n2)CC1 (stereo not drawn),-3,0,3,15,-7,-1
Cc1ccc(N2C(=O)CSC23C(=O)Nc2ccccc23)cc1 (stereo not drawn),41*,-19,0,11,-3,-5
Cc1cc(C)c(O)c(NC(=S)NC(=O)Cc2ccccc2)c1,-11,8,7,20,-6,19*
CC(C)C[C@H](NC(=O)/C=C/[C@H]1O[C@@H](n2ccc(=O)[nH]c2=O)[C@H](O)[C@@H]1O)C(=O)O,-14,7,0,-11,16,17*
CCOC(=O)C1=C(C)NC(C)=C(C(=O)OCC)C1c1ccncc1,-20,7,0,3,-10,-3
Cn1c(N)c(C(=O)CSc2nc(C3CC3)n(-c3ccccc3)n2)c(=O)n(C)c1=O,-13,4,2,14,-15,22*
CCOCCCNS(=O)(=O)c1cc2[nH]c3c(c2cc1C)C(=O)CC(C)(C)C3,-3,4,4,12,-15,-6
O=C(c1ccc(OC2CCN(CCc3ccccc3)CC2)cc1)N1CCCC1,9,-10,2,11,-8,-5
CC(C)N(C)c1ncnc2c1ncn2[C@H]1CN(Cc2ccc3c(c2)OCO3)C[C@@H](CO)O1,-6,-4,1,-13,5,0
COc1ccc(/C=N/NC(=O)c2cccc(O)c2)cc1Cn1nc(C)c([N+](=O)[O-])c1C,-2,2,0,3,-12,-12
CCN=C1S/C(=C\c2ccc(N3CCOCC3)cc2C)C(=O)N1CC,-5,2,0,15,1,-2
CCCCCn1c2c(c(=N)c3ccccc31)CCC2,-2,5,1,14,-6,-8
COc1ccc(C2(OC)Oc3cc(OC)ccc3C(=O)C2(O)OC)cc1 (stereo not drawn),-12,20,2,-7,1,9
Cc1nc2nc(C)n(CCN3CCOCC3)c(=O)c2c(-c2cccc([N+](=O)[O-])c2)c1C(=O)CCCCCCCCCCN1CCC(c2ccccc2)(c2ccccc2)CC1,100*,-29,6,12,9,-1
OC1(c2ccc(Br)cc2)CCN(Cc2cccc(Br)c2)CC1,35*,-17,1,12,-9,5
COc1ccc(CNCc2ccco2)cc1OCc1ccccc1,24,-17,2,-11,10,-8
CCn1nc(C)c(CNC(=O)c2cc(COc3ccc(F)cc3Cl)on2)c1C,19,-13,12,5,-2,3
COc1ccc(NC(=O)c2ccccc2Oc2ccccc2)c(OC)c1,-14,-1,0,36,-19,5
Fc1ccc(-n2c(=S)[nH]c3cccnc32)cc1,-8,1,0,12,-9,-5
CC(C)(O)[C@@H]1CC[C@@](C)(C2CC[C@]3(C)C2[C@H](O)CC2[C@@]4(C)CC[C@H](O)C(C)(C)C4[C@@H](O[C@H]4O[C@@H](CO)[C@H](O)[C@@H](O)[C@@H]4O[C@@H]4O[C@H](CO)[C@@H](O)[C@H](O)[C@H]4O)C[C@]23C)O1 (stereo in doubt),1,0,0,-12,-1,-2
Cc1ccc(S(=O)(=O)NCCc2ccncc2)cc1C,2,-3,18*,13,11,-11
SMILES,CHRM1 antagonist,CHRM1 PAM,CHO-K1 Ca ag,M1 PAM parental,CHO-K1 Ca antag,CHRM1 agonist
Cc1ccc(/C=C/C(=O)O)cc1S(=O)(=O)N1CCCCC1,40*,24*,1,-9,-2,0
N#CC1=C(SCC(=O)c2ccccc2)NC2=C(C(=O)CCC2)C1c1ccco1 (stereo not drawn),-4,-12,1,-6,31*,-5
Cc1cc2nc(-c3nnnn3-c3c(C)cccc3C)c(=O)[nH]c2cc1C,.,.,1,-11,24*,.
CCCCn1c(N)c(N(CC(C)C)C(=O)CCS(=O)(=O)c2ccc(C)cc2)c(=O)[nH]c1=O,-7,3,0,7,-11,-2
COC(=O)c1ccc(NC(=S)NCc2ccco2)cc1,4,-3,1,-14,30*,2
Cc1ccc(S(=O)(=O)N2CCCC(C(=O)NCCc3ccc4c(c3)OCO4)C2)cc1 (stereo not drawn),-9,3,0,-6,24*,-4
CCCCCn1nc(C(=O)N(CCOC)c2c(N)n(CCCC)c(=O)[nH]c2=O)c2ccccc2c1=O,-3,6,1,3,0,-3
CN(C)C(CNC(=O)CCc1nc2cc(Cl)ccc2n(Cc2ccccc2)c1=O)c1ccccc1 (stereo not drawn),27*,-23,1,-1,-12,-8
CN1C[C@@H]2[C@@H]3C(=O)N(C)C(=O)[C@@H]3[C@](C)(C1=O)N2C(=O)c1ccc(F)cc1,0,3,2,17,-3,-3
CCCCn1c(N)c(N(CC(C)C)C(=O)CCCc2cccs2)c(=O)[nH]c1=O,10,6,-1,-19,26*,3
COc1ccc(C(=O)NC(=S)NCc2ccco2)cc1,12,-7,5,15,-14,-3
COc1cccc(-c2c(C(=O)N/N=C(\C)c3ccco3)nnn2-c2nonc2N)c1,18,-6,6,-20,14,7
O=C(Nc1ccccc1)OCCCCCOC(=O)Nc1ccccc1,-6,-4,9,0,26*,-5
CCCN(CCC)S(=O)(=O)c1ccc(C(=O)Nc2c(C)n(C)n(-c3ccccc3)c2=O)cc1,39*,0,0,13,-15,-6
CCN(CC)S(=O)(=O)c1cc(NC(=O)c2ccc(Br)s2)ccc1C,9,-15,3,-6,36*,-3
NC(=O)c1cc([N+](=O)[O-])c(Cl)cc1NCc1ccccn1,2,-5,6,8,-15,0
CCCCCCCCCCn1c2c(c(=N)c3c1CCC3)CCC2,35*,-12,4,17,18,-1
Cc1ccc(C)c(NC(=O)Cc2coc3cc4c(cc23)CCC4)c1,8,28*,0,-1,-1,-3
COc1ccc(CCNC(=O)c2ccc(CN3CCC(Cc4ccccc4)CC3)cc2)cc1OC,48*,-26,1,6,1,-7
